Substitutions are numbered along the chain they refer to.

Common to all, as to assay: HT-SELEX; high values mean tight binding
What all share (details): protein: recombinant; vector His6-GST; dsDNA, one strand shown

Experiment [1] deals with T1, SALL4 ZFC4 WT (HT-SELEX) (Mus musculus, UniProt Q8BX22 870-940).
T1 sequence: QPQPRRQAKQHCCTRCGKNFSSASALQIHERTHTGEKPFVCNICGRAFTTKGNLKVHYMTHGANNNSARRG
The gist of the method: (§1)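 Up to 6 cycles of selection were run in triplicate. In each, purified recombinant mouse SALL4 zinc finger cluster 4 (residues 870–940, 1 µg) was incubated with library DNA (1.5 µg first cycle, 200 ng later) in 100 µl of 10 mM Tris–HCl pH 7.5, 50 mM NaCl, poly(dI-dC), DTT for 10 min at room temperature, then complexes were captured on Ni2+ beads, washed and PCR-amplified; final pools were MiSeq-sequenced and scanned for 6-mers. Binding signal is each canonical k-mer's read fraction as fold change versus the initial random library.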

Experiment [2] addresses T2, SALL4 ZFC4 R900W (HT-SELEX) (Mus musculus, UniProt Q8BX22 870-940, R900W).
T2 sequence: T1 sequence with R31W
The gist of the method: as §1

For experiment [3], the target named is T3, SALL4 ZFC4 G921D (HT-SELEX) (Mus musculus, UniProt Q8BX22 870-940, G921D).
T3 sequence: T1 sequence with G52D
The gist of the method: as §1

Take ACATTC: the binding signal in experiment [1] came out at 1.29 ± 0.0367 fold-change vs cycle 0; in experiment [2] it was 1.44 ± 0.0794 fold-change vs cycle 0; in experiment [3], 1.37 ± 0.0959 fold-change vs cycle 0.

AGTTTG: the values for the binding signal in experiment [1], in experiment [2] and in experiment [3] were 1.14 ± 0.0447 fold-change vs cycle 0, 1.23 ± 0.039 fold-change vs cycle 0 and 1.22 ± 0.0352 fold-change vs cycle 0, respectively.

On to CAGATC, for which the values for the binding signal in experiment [1], in experiment [2] and in experiment [3] were 0.723 ± 0.0477 fold-change vs cycle 0, 0.849 ± 0.0155 fold-change vs cycle 0 and 0.964 ± 0.0486 fold-change vs cycle 0, respectively.

With GAAACC, the binding signal in experiment [1] was found to be 0.748 ± 0.0342 fold-change vs cycle 0; in experiment [2] it was 0.843 ± 0.0163 fold-change vs cycle 0; in experiment [3] it was 0.916 ± 0.0216 fold-change vs cycle 0.

Regarding AGATCG, the binding signal came to 0.674 ± 0.0467 fold-change vs cycle 0 in experiment [1], 0.774 ± 0.0175 fold-change vs cycle 0 in experiment [2] and 0.926 ± 0.0361 fold-change vs cycle 0 in experiment [3].

GACCAC: the binding signal in experiment [1] is 0.381 ± 0.00949 fold-change vs cycle 0; in experiment [2] it was 0.448 ± 0.0299 fold-change vs cycle 0; in experiment [3] it was 0.55 ± 0.0669 fold-change vs cycle 0.

As to CATTTA, the binding signal in experiment [1] was 1.86 ± 0.0709 fold-change vs cycle 0; in experiment [2], 1.83 ± 0.108 fold-change vs cycle 0; in experiment [3] it was 1.69 ± 0.163 fold-change vs cycle 0.

CGTCTA: the binding signal in experiment [1] is 0.63 ± 0.0233 fold-change vs cycle 0; in experiment [2], 0.702 ± 0.0194 fold-change vs cycle 0; in experiment [3], 0.79 ± 0.0202 fold-change vs cycle 0.

Regarding CTAGAA, the binding signal in experiment [1] was determined as 1.25 ± 0.0695 fold-change vs cycle 0; in experiment [2] it was 1.37 ± 0.0276 fold-change vs cycle 0; in experiment [3], 1.3 ± 0.11 fold-change vs cycle 0.

Take TCATAA: the binding signal in experiment [1] stood at 3.28 ± 0.256 fold-change vs cycle 0; in experiment [2], 2.06 ± 0.0751 fold-change vs cycle 0; in experiment [3] it was 1.84 ± 0.154 fold-change vs cycle 0.

Regarding AAAACA, the binding signal in experiment [1] was found to be 1.61 ± 0.0773 fold-change vs cycle 0; in experiment [2], 1.67 ± 0.055 fold-change vs cycle 0; in experiment [3], 1.55 ± 0.0435 fold-change vs cycle 0.

On to AAGACG, for which the values for the binding signal in experiment [1], in experiment [2] and in experiment [3] were 0.635 ± 0.0182 fold-change vs cycle 0, 0.735 ± 0.023 fold-change vs cycle 0 and 0.815 ± 0.0404 fold-change vs cycle 0, respectively.

GACTGA: the binding signal was determined as 0.805 ± 0.0317 fold-change vs cycle 0 in experiment [1], 0.959 ± 0.0214 fold-change vs cycle 0 in experiment [2] and 0.953 ± 0.0219 fold-change vs cycle 0 in experiment [3].

As for AATCGG, the figures for the binding signal in experiment [1], in experiment [2] and in experiment [3] were 0.593 ± 0.0172 fold-change vs cycle 0, 0.657 ± 0.021 fold-change vs cycle 0 and 0.763 ± 0.0166 fold-change vs cycle 0, respectively.

Consider AACAAA, for which the binding signal in experiment [1] was determined as 1.75 ± 0.107 fold-change vs cycle 0; in experiment [2], 1.8 ± 0.139 fold-change vs cycle 0; in experiment [3], 1.64 ± 0.143 fold-change vs cycle 0.

CGTGTC: the binding signal was 0.335 ± 0.0147 fold-change vs cycle 0 in experiment [1], 0.407 ± 0.0314 fold-change vs cycle 0 in experiment [2] and 0.545 ± 0.0369 fold-change vs cycle 0 in experiment [3].

Consider ACCTCC, for which the binding signal in experiment [1] stood at 0.552 ± 0.031 fold-change vs cycle 0; in experiment [2], 0.625 ± 0.0479 fold-change vs cycle 0; in experiment [3], 0.721 ± 0.0399 fold-change vs cycle 0.

Regarding CTCCAG, the binding signal stood at 0.482 ± 0.0297 fold-change vs cycle 0 in experiment [1], 0.584 ± 0.0424 fold-change vs cycle 0 in experiment [2] and 0.667 ± 0.0339 fold-change vs cycle 0 in experiment [3].

With AAGCCA, the binding signal came out at 0.541 ± 0.0136 fold-change vs cycle 0 in experiment [1], 0.628 ± 0.0233 fold-change vs cycle 0 in experiment [2] and 0.751 ± 0.0535 fold-change vs cycle 0 in experiment [3].

Consider ATTCGC, for which the binding signal came to 0.463 ± 0.033 fold-change vs cycle 0 in experiment [1], 0.495 ± 0.0145 fold-change vs cycle 0 in experiment [2] and 0.637 ± 0.0822 fold-change vs cycle 0 in experiment [3].

As to AACGTA, the binding signal in experiment [1] is 1.18 ± 0.0508 fold-change vs cycle 0; in experiment [2], 1.3 ± 0.0339 fold-change vs cycle 0; in experiment [3], 1.23 ± 0.0704 fold-change vs cycle 0.

Regarding AACAAC, the figures for the binding signal in experiment [1], in experiment [2] and in experiment [3] were 1.18 ± 0.0643 fold-change vs cycle 0, 1.26 ± 0.0286 fold-change vs cycle 0 and 1.25 ± 0.0618 fold-change vs cycle 0, respectively.

As to TGACAA, the binding signal in experiment [1] was determined as 1.16 ± 0.0336 fold-change vs cycle 0; in experiment [2], 1.29 ± 0.0235 fold-change vs cycle 0; in experiment [3], 1.26 ± 0.0515 fold-change vs cycle 0.

Consider AAATGA, for which the figures for the binding signal in experiment [1], in experiment [2] and in experiment [3] were 2.02 ± 0.088 fold-change vs cycle 0, 1.91 ± 0.0687 fold-change vs cycle 0 and 1.75 ± 0.132 fold-change vs cycle 0, respectively.

Take AAAACC: the results for the binding signal in experiment [1], in experiment [2] and in experiment [3] were 0.956 ± 0.0539 fold-change vs cycle 0, 1.05 ± 0.0465 fold-change vs cycle 0 and 1.1 ± 0.0332 fold-change vs cycle 0, respectively.

Turning to GATAGC, the figures for the binding signal in experiment [1], in experiment [2] and in experiment [3] were 0.692 ± 0.0348 fold-change vs cycle 0, 0.798 ± 0.0237 fold-change vs cycle 0 and 0.8754 ± 0.00393 fold-change vs cycle 0, respectively.

Turning to CAGCTA, the binding signal in experiment [1] was found to be 0.637 ± 0.0596 fold-change vs cycle 0; in experiment [2], 0.727 ± 0.0267 fold-change vs cycle 0; in experiment [3], 0.82 ± 0.0545 fold-change vs cycle 0.

For AGCACT, the binding signal is 0.65 ± 0.0278 fold-change vs cycle 0 in experiment [1], 0.746 ± 0.0409 fold-change vs cycle 0 in experiment [2] and 0.859 ± 0.0159 fold-change vs cycle 0 in experiment [3].

Consider GCTTGA, for which the binding signal in experiment [1] amounted to 0.627 ± 0.00807 fold-change vs cycle 0; in experiment [2], 0.737 ± 0.0133 fold-change vs cycle 0; in experiment [3], 0.831 ± 0.0377 fold-change vs cycle 0.

Regarding CCCCTA, the binding signal in experiment [1] is 0.489 ± 0.0364 fold-change vs cycle 0; in experiment [2] it was 0.584 ± 0.015 fold-change vs cycle 0; in experiment [3], 0.638 ± 0.0291 fold-change vs cycle 0.
